Screens: PubChem BioAssay, several laboratories
ALR H2O2 inh = blocks human ALR sulfhydryl oxidase activity; P55789; purified ALR, DTT oxidation, H2O2 HRP-luminol luminescence; inhibition, % (no concentration beside the values); hit rate 3.8% among 290,000;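 active means mean replicate inhibition above about 79%, with every replicate also reaching it, limit read from the data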
CendR NRP1 mod = alters CendR peptide binding to human NRP-1; FAM-RPARPAR peptide binding to NRP-1, fluorescence polarization; AID 602438; O14786; inhibition, % at 25 µM; hit rate 0.85% among 360,000;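 active means inhibition or corrected inhibition above about 18%, plus a signal ratio from 0.5 to 1.5, limit read from the data, passing the limit was not always enough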
PglD inh = PglD (C. jejuni) enzyme inhibition; purified PglD enzyme, DTNB colorimetric CoA detection; hit rate 0.098% among 360,000; inhibition, % at 12.5 µM; in the data active means inhibition above about 16%, passing the limit was not always enough
PDI turbidity = PDI (human) enzyme inhibition; P07237; AID 588391; hit rate 0.052% among 350,000; PDI insulin aggregation turbidity, A650, 90 min; inhibition, % at 10 µM;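 active means mean inhibition across replicates of 30% or more, whatever share of single replicates reach that level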
Target sequence (P07237 whole entry, looked up): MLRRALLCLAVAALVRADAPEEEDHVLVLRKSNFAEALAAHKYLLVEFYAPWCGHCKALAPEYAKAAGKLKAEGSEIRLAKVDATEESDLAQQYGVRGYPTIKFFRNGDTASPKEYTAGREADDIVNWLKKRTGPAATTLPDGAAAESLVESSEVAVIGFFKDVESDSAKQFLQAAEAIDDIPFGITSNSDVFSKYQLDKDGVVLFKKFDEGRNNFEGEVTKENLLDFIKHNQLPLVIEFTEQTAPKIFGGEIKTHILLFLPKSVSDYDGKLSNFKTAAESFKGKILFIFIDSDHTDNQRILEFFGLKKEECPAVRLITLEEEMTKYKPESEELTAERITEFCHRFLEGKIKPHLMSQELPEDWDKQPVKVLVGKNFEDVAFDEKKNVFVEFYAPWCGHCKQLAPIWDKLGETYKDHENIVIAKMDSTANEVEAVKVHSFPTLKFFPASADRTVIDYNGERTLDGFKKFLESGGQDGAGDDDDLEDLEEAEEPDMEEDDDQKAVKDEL
ARNT-TACC3 inh = disrupts binding between human ARNT and TACC3 | Q9Y6A5 | AlphaScreen His-ARNT PAS-B/GST-TACC3 binding, luminescence; TACC3 fragment carries E629A point mutation | inhibition, % at 9.99 µM | hit rate 0.66% among 390,000 | AID 623870;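 active means mean inhibition of replicates at least 50% and at least half of replicates each reaching 50%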;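 further: 0% = complete ARNT plus TACC3 wells and 100% = ARNT alone without TACC3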
ERp5 inh = ERp5 (human) disulfide isomerase inhibition | hit rate 0.05% among 350,000 | Q15084 | ERp5 insulin aggregation, absorbance 650 nm, 90 min | inhibition, % at 9.99 µM;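 active means mean replicate inhibition above about 25%, with every replicate also reaching it, limit read from the data, passing the limit was not always enough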
The depositor's hits bear a star; / = no result given. Many of the other results were omitted from the sample, so hits are more common in it than they were.

SMILES	ALR H2O2 inh	CendR NRP1 mod	PglD inh	PDI turbidity	ARNT-TACC3 inh	ERp5 inh
O=C(CCOc1ccccc1)N1CCCC(Nc2ccccc2)C1 (stereo unspecified)	/	-25	-4	-1	/	-1
COC(C[C@@H](O)C[C@H](O)[C@@H](C)OCc1ccccc1)OC	/	21*	-1	8	2	-6
CN(C)C(=O)c1ccc(-c2ccccc2[C@@H]2[C@@H](C#N)N(C(=O)C3CCC3)[C@H]2CO)cc1	/	/	/	/	/	-2
CC(C)CC(=O)NC(=S)NNC(=O)c1ccc(NC(=O)C2CCCCC2)cc1	22	17	/	6	68*	/
Fc1ccc(NC(=S)Nc2ccc(Br)cc2)cc1	/	-33	-6	4	-14	/
C[C@@H]1CN([C@H](C)CO)S(=O)(=O)c2ccc(-c3ccc(F)cc3)cc2O[C@@H]1CN(C)CC1CC1	/	/	-1	/	8	27*
C[C@H]1CN([C@@H](C)CO)C(=O)c2cccc(NC(=O)Nc3cccc4ccccc34)c2O[C@@H]1CN(C)C(=O)Nc1ccc2c(c1)OCO2	/	/	-3	/	1	-16
Fc1ccc(NC(=S)Nc2cccc3ccccc23)cc1	-56	28*	4	5	20	4
O=C(C[C@H]1C=C[C@@H](NS(=O)(=O)c2ccccc2)[C@H](CO)O1)NCc1ccc(Cl)c(Cl)c1	/	/	-5	/	-8	3
CC1(C)OC(=O)C=C[C@]2(C)[C@H]3CC[C@@]4(C)[C@H](C(=O)O)OC(=O)[C@H]5O[C@]54[C@]3(C)C(=O)C[C@@H]12	0	22*	2	-3	-7	5
Cc1cc(NC(=O)CCC(=O)N(c2ccccc2)C(C(=O)NC2CCCC2)c2cccs2)no1 (stereo unspecified)	-18	20*	-10	2	1	/
CCc1c(C)nc2c(C#N)c[nH]n2c1=O	98*	-3	2	9	12	-13
COc1ccc(N2CCN(Cc3nc(Cc4cccc(F)c4)no3)C(C)C2)cc1 (stereo unspecified)	98*	-4	1	4	17	-2
O=C(NNC(=S)NC(=O)c1cccc([N+](=O)[O-])c1)c1ccc(Br)cc1	96*	-5	-5	6	20	-3
Cc1ccc(O)c(-c2cc(C(=O)NCc3ccncc3)[nH]n2)c1	90*	-5	3	-8	10	/
CN(CCOc1ccccc1)C(=O)CCc1c[nH]c2ccccc12	96*	1	-5	-2	5	1
CCOC(=O)C1=C(CSc2nccn2C)NC(=O)NC1c1ccc2c(c1)OCO2 (stereo unspecified)	-5	11	-3	-1	4	/
c1ccc(CCNc2ncnc3nc[nH]c23)cc1	-7	13	3	6	1	/
CCOC(=O)N1CCN(C(=O)C2CCN(S(=O)(=O)c3ccc(OCC)cc3)CC2)CC1	-3	26*	3	-2	/	1
COCC#Cc1ccc2c(c1)O[C@H](CN(C)C(=O)C1CC1)[C@@H](C)CN([C@H](C)CO)S2(=O)=O	/	/	-1	/	-6	-5
CCOC(=O)c1c(NC(=O)CCc2ccc(CC)o2)sc(C)c1C	97*	-11	-4	18	-9	0
Cc1csc(NC(=O)CSc2nc(=O)n(CCN(C)C)c3c2CCCC3)n1	98*	9	1	0	1	-7
C[C@H](CO)N1C[C@H](C)[C@@H](CN(C)S(=O)(=O)c2ccccc2)Oc2ccc(NC(=O)C3CC3)cc2CC1=O	/	/	0	/	-17	3
CC1=C/C(=N\OC(=O)/C=C/c2ccccc2)C(C)=CC1=O	95*	8	0	-19	/	/
O=C(COC(=O)c1ccc([N+](=O)[O-])o1)NC1CCCC1	/	-8	-3	15	48*	6
SMILES	ALR H2O2 inh	CendR NRP1 mod	PglD inh	PDI turbidity	ARNT-TACC3 inh	ERp5 inh
COc1ccccc1C#Cc1cnc2c(c1)C(=O)N([C@@H](C)CO)C[C@@H](C)[C@@H](CN(C)C(C)=O)O2	/	/	-2	/	-4	0
COc1ccc(/C=N/NC(=O)c2nc(-c3ccccc3)n(-c3ccccc3)n2)cc1OC	1	-7	1	-9	-8	-3
O=[N+]([O-])c1cc(-c2csc(NCCc3nc4cc(Cl)c(Cl)cc4n3CCCO)n2)ccc1Cl	9	31*	-4	-7	1	3
c1ccc2c(CCNc3ncnc4nc[nH]c34)c[nH]c2c1	98*	-8	0	1	-3	4
O=C(O)CSc1nnc(-c2ccc(Cl)cc2)n1-c1ccccc1	86*	6	-10	2	-16	11
Cc1ccccc1NCCNc1ccccc1C	99*	5	/	10	-2	/
CN(C)CC#Cc1cccc(-c2nc(C(=O)N3CCN(C)CC3)cc3c2[C@@H](CCO)N(S(=O)C(C)(C)C)C3)c1 (stereo partly specified)	/	/	5	/	-2	0
C[C@H](CO)N1C[C@H](C)[C@H](CN(C)S(C)(=O)=O)Oc2ncc(-c3ccccc3)cc2C1=O	/	/	-1	/	-1	3
COC(=O)c1sc(-c2ccc(Cl)cc2)cc1NC(=O)CSCC(=O)O	58	-6	-3	-4	9	3
CN(C)C(=O)C[C@@H]1C=C[C@@H](NC(=O)C2CCOCC2)[C@@H](CO)O1	/	/	/	/	/	-3
CO[C@@H]1CN(C)C(=O)c2cc(NC(=O)C3CC3)ccc2OC[C@@H](C)N(S(=O)(=O)c2ccc(Cl)cc2)C[C@H]1C	/	/	-2	/	-6	17
C[C@@H]1CN([C@H](C)CO)C(=O)c2cccc(NC(=O)C3CC3)c2O[C@H]1CN(C)C	/	/	1	/	0	-2
O=C(C[C@H]1CC[C@@H]2[C@H](COC[C@H](O)CN2C(=O)c2ccccc2)O1)Nc1nccs1	/	/	-4	/	5	-1
Cc1oc2ccc(O)cc2c1C(=O)OC(C)C	-5	11	6	0	-4	/
COC(=O)c1c(CC[C@@H](CO)NC(=O)N[C@H](Cc2ccccc2)Cn2cc(-c3ccccn3)nn2)oc(C(C)=O)c1C(=O)OC	/	/	3	/	22*	-1
COc1cc(/C=N/S(=O)(=O)CCc2ccccc2)cc(OC)c1O	/	39*	-6	16	-4	-2
COC(=O)c1ccc(NC(=O)CSCc2ccccc2)cc1	99*	-1	0	1	-4	/
CC(C)OP(=O)(OC(C)C)C(O)c1ccc(N(C)C)cc1 (stereo unspecified)	97*	8	/	-2	-35	6
COc1ccc(NC(=O)Nc2ccc3c(c2)CC(=O)N([C@H](C)CO)C[C@@H](C)[C@H](CN(C)C(=O)Nc2ccc(F)cc2)O3)cc1	/	/	16	/	/	-4
O=C1C2C3CCC(C3)C2C(=O)N1c1ccc(OS(=O)(=O)c2ccccc2)cc1 (stereo unspecified)	-73	2	/	-3	/	3
Cn1c(N)c(S(=O)(=O)N2CCN(c3cccc(Cl)c3)CC2)c(=O)n(C)c1=O	-2	-4	10	7	-18	0
COc1ccc(C(=O)Oc2c(CN3CCOCC3)cc(Cl)c3cccnc23)cc1OC	-2	/	/	/	/	-1
O=C(CNC(=O)c1ccccc1Br)N/N=C/c1ccc(O)cc1	99*	-2	/	4	6	5
OC(CN1CCN(c2ccccc2)CC1)Cn1c2ccccc2c2ccccc21 (stereo unspecified)	-3	25*	3	1	-11	/
